# Test results taken from the supplement of paper PMC10849652.
# Of roughly 7,900 targets only a part is listed; those with a hit were picked by preference. About 0.6% of all pairs of compound and target were hits. Unmarked numbers belong to inactive results.
# Tests used:
# Test in all cases: log2 fold change, soluble protein after heating vs DMSO (PISA); higher = thermal stabilisation; K562 cells, 10 uM, 30 min; active = over 0.2 and 3.5 SD of the protein, either way, in both replicates (recomputed)
# [1] = compound: CS(=O)(=O)c1ccc(-c2cnc(N)c(C(=O)Nc3ccccc3)n2)cc1
# In short: (§1)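 K562 cells at 2×10^6 cells/mL were given 10 μM compound for 30 min. Aliquots then went through 3 min of heating across 48°C-58°C, were pooled, and were extracted in PBS with 0.5% NP-40 at 4°C, and the supernatant after 21,000xg for 90 min was quantified by TMTpro 16plex LC-MS/MS with channel sums equalised. Thermal stability relative to control samples, from duplicates, is given as log2 fold change.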
# crizotinib = compound: C[C@@H](Oc1cc(-c2cnn(C3CCNCC3)c2)cnc1N)c1c(Cl)ccc(F)c1Cl [crizotinib]
# In short: as §1
# [2] = compound: C[C@@H]1COCCN1C2=NC(=NC(=C2)C3(CC3)S(=O)(=O)C)C4=C5C=CNC5=CC=C4
# In short: as §1
# [3] = compound: C[C@H](C1=CC=C(C=C1)C(=O)NC2=C3C=CNC3=NC=C2)N
# In short: as §1
# duvelisib = compound: C[C@H](Nc1ncnc2nc[nH]c12)c1cc2cccc(Cl)c2c(=O)n1-c1ccccc1 [duvelisib]
# In short: as §1
# gandotinib = compound: Cc1cc(Nc2cc(CN3CCOCC3)c3nc(C)c(Cc4ccc(Cl)cc4F)n3n2)n[nH]1 [gandotinib]
# In short: as §1
# tozasertib = compound: Cc1cc(Nc2cc(N3CCN(C)CC3)nc(Sc3ccc(NC(=O)C4CC4)cc3)n2)n[nH]1 [tozasertib]
# In short: as §1
# [4] = compound: Cc1cc(SCc2sc(-c3ccc(C(F)(F)F)cc3)nc2C)ccc1OCC(=O)O
# In short: as §1
# doramapimod = compound: Cc1ccc(-n2nc(C(C)(C)C)cc2NC(=O)Nc2ccc(OCCN3CCOCC3)c3ccccc23)cc1 [doramapimod]
# In short: as §1
# ispinesib = compound: Cc1ccc(C(=O)N(CCCN)[C@@H](c2nc3cc(Cl)ccc3c(=O)n2Cc2ccccc2)C(C)C)cc1 [ispinesib]
# In short: as §1
# bafetinib = compound: Cc1ccc(NC(=O)c2ccc(CN3CC[C@H](N(C)C)C3)c(C(F)(F)F)c2)cc1Nc1nccc(-c2cncnc2)n1 [bafetinib]
# In short: as §1
# [5] = compound: Cc1cccc(CC(=O)N2CCc3c2ccc(-c2cn(C)c4ncnc(N)c24)c3F)n1
# In short: as §1
# nilotinib = compound: Cc1cn(-c2cc(NC(=O)c3ccc(C)c(Nc4nccc(-c5cccnc5)n4)c3)cc(C(F)(F)F)c2)cn1 [nilotinib]
# In short: as §1
# [6] = compound: Cc1nc(Nc2n[nH]c3c2CN(C(=O)N[C@H](CN(C)C)c2ccccc2)C3(C)C)c2sccc2n1
# In short: as §1
# dasatinib = compound: Cc1nc(Nc2ncc(C(=O)Nc3c(C)cccc3Cl)s2)cc(N2CCN(CCO)CC2)n1 [dasatinib]
# In short: as §1
# [7] = compound: Cc1ncc(-c2ccnc(Nc3ccc(S(C)(=O)=O)cc3)n2)n1C(C)C
# In short: as §1
# [8] = compound: Cn1cc(-c2ccc3c(c2)CCN3C(=O)Cc2cccc(C(F)(F)F)c2)c2c(N)ncnc21
# In short: as §1
# [9] = compound: Cn1cc(-c2ccc3nnc(C(F)(F)c4ccc5ncccc5c4)n3n2)cn1
# In short: as §1
# tipifarnib = compound: Cn1cncc1[C@@](N)(c1ccc(Cl)cc1)c1ccc2c(c1)c(-c1cccc(Cl)c1)cc(=O)n2C [tipifarnib]
# In short: as §1
# mubritinib = compound: FC(F)(F)c1ccc(/C=C/c2nc(COc3ccc(CCCCn4ccnn4)cc3)co2)cc1 [mubritinib]
# In short: as §1
# Sequence of UniProt P02786 (P02786 whole entry, looked up): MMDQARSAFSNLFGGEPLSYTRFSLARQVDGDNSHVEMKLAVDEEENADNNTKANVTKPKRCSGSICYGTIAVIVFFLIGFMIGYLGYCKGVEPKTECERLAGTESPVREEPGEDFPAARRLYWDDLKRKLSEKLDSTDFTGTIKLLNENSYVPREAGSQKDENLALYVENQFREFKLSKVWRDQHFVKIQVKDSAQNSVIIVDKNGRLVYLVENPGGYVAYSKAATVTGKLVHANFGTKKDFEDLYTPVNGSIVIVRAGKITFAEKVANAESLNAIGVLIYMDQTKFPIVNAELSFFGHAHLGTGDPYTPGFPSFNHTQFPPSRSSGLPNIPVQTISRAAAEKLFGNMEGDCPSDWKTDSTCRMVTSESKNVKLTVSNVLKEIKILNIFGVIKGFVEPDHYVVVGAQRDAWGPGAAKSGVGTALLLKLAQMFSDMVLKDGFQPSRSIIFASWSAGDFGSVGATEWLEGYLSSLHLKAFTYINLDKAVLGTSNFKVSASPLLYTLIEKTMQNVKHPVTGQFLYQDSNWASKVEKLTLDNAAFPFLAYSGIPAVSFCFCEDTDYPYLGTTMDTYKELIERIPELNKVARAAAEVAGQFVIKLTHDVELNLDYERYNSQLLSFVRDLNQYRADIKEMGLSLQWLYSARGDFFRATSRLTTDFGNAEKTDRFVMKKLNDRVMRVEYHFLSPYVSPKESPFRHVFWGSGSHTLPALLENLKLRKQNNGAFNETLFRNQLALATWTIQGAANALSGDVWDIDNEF
# Sequence of UniProt Q14849 (Q14849 whole entry, looked up): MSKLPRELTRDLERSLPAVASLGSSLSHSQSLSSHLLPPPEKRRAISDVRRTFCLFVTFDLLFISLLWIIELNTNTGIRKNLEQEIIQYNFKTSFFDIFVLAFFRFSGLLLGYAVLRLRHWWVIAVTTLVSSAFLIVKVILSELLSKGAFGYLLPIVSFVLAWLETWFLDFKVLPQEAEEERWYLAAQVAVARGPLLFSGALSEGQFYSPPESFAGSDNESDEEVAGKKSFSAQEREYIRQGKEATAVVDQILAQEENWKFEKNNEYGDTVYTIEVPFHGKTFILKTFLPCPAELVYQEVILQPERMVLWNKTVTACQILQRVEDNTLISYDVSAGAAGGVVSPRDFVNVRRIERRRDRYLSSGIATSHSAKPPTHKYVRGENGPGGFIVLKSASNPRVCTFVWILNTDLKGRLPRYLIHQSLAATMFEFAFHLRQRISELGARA
# Sequence of UniProt Q9BUA3 (Q9BUA3 whole entry, looked up): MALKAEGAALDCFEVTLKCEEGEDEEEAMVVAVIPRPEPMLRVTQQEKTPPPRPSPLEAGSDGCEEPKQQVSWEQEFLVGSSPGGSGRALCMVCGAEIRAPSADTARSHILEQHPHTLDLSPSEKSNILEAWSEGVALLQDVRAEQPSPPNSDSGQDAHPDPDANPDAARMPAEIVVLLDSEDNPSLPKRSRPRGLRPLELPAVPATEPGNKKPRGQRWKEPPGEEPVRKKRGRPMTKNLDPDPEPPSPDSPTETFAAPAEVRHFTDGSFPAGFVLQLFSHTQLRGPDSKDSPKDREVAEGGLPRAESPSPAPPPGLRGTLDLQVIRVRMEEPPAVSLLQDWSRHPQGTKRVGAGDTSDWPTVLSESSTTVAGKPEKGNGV
# Sequence of UniProt P08579 (P08579 whole entry, looked up): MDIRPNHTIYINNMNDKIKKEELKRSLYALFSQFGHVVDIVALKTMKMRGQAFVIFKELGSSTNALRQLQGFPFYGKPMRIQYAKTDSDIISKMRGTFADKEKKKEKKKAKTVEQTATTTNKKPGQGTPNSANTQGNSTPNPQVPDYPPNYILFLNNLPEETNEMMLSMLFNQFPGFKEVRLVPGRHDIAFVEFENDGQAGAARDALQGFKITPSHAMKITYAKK
# Sequence of UniProt P04920 (P04920 whole entry, looked up): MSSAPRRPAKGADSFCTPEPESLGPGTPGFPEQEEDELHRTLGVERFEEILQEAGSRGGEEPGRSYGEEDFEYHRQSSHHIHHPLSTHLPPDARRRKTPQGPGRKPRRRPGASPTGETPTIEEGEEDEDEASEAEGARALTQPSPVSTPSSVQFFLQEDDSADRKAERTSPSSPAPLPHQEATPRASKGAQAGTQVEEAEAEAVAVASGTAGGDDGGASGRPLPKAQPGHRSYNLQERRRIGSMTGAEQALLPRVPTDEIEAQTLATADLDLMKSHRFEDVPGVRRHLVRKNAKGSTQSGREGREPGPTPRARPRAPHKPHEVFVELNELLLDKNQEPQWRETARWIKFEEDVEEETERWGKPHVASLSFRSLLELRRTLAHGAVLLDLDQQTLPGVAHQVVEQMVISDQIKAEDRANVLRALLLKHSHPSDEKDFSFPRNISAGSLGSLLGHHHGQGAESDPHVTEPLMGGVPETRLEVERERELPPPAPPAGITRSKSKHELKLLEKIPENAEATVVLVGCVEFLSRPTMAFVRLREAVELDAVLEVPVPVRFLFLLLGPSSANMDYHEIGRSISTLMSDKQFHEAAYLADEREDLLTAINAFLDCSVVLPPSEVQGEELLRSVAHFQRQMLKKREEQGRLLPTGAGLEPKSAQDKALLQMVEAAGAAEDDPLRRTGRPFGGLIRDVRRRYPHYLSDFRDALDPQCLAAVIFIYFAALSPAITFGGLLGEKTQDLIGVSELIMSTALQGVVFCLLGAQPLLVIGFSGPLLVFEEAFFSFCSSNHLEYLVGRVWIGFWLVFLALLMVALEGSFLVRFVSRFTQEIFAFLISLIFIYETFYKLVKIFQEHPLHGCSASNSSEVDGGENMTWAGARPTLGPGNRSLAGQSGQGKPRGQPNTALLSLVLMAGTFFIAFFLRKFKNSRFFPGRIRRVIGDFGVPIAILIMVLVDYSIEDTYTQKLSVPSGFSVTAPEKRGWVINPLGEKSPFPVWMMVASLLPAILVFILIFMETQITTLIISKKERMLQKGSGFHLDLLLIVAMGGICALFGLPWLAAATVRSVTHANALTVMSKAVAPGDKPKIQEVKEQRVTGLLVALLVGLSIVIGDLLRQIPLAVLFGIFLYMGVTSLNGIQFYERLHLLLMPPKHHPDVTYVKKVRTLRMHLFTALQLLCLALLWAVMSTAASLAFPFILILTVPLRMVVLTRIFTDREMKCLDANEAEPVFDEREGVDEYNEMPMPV
# Sequence of UniProt Q9UBP0 (Q9UBP0 whole entry, looked up): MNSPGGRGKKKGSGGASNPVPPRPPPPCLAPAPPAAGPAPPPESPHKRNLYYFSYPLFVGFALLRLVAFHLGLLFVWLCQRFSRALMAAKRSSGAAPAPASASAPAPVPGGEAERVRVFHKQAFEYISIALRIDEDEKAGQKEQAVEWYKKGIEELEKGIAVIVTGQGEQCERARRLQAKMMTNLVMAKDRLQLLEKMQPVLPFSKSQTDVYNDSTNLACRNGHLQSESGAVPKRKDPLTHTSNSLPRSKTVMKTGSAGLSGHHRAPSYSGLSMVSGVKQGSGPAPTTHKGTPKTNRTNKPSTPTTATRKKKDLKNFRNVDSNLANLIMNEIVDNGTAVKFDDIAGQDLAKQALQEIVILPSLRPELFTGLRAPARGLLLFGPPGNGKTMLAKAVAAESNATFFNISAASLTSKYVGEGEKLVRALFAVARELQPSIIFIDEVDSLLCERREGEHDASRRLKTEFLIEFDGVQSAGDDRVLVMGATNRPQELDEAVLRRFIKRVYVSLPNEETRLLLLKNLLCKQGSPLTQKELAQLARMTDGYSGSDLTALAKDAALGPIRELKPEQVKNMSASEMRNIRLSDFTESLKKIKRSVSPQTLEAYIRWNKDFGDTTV
# Sequence of UniProt P35610 (P35610 whole entry, looked up): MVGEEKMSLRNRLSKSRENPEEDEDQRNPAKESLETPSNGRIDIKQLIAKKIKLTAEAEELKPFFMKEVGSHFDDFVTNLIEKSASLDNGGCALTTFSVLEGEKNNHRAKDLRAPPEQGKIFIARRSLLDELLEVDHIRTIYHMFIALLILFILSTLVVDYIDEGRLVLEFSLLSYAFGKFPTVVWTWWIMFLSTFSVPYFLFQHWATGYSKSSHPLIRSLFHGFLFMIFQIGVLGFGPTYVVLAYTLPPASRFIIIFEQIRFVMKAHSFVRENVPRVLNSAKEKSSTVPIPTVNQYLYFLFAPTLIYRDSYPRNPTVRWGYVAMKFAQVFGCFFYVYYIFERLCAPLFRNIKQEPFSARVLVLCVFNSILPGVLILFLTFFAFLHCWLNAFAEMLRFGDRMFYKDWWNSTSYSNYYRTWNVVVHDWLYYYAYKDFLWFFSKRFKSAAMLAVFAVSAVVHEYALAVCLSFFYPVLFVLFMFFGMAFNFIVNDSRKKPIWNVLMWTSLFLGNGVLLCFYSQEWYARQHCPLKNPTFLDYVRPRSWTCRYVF
# Sequence of UniProt Q9NUY8 (Q9NUY8 whole entry, looked up): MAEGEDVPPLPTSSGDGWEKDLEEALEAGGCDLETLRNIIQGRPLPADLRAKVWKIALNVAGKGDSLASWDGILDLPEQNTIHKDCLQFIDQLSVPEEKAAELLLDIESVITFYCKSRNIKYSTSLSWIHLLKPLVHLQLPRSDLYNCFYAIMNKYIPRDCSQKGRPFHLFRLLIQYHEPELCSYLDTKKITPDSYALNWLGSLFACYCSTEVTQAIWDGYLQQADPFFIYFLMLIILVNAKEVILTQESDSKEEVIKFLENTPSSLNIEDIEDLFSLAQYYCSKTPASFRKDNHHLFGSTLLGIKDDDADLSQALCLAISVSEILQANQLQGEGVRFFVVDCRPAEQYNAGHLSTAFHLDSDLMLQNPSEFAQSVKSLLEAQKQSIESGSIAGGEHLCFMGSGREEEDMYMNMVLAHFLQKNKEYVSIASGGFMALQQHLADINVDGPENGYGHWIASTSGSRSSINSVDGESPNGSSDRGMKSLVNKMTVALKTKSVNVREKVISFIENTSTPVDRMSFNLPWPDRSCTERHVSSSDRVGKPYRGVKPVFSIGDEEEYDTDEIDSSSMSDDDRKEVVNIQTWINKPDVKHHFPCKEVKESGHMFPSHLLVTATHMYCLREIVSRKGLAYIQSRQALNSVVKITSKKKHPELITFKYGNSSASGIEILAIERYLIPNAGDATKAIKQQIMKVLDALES
Target,log2 fold change [1],log2 fold change (crizotinib),log2 fold change [2],log2 fold change [3],log2 fold change (duvelisib),log2 fold change (gandotinib),log2 fold change (tozasertib),log2 fold change [4],log2 fold change (doramapimod),log2 fold change (ispinesib),log2 fold change (bafetinib),log2 fold change [5],log2 fold change (nilotinib),log2 fold change [6],log2 fold change (dasatinib),log2 fold change [7],log2 fold change [8],log2 fold change [9],log2 fold change (tipifarnib),log2 fold change (mubritinib)
TM9SF4 (UniProt Q92544),-0.029,-0.141,0.036,0.04,-0.015,-0.189,0.006,0.044,0.034,-0.143,0.034,0.252 (active),0.005,0.012,0.127,0.037,-0.021,0.004,-0.061,0.007
STARD3 (UniProt Q14849),0.017,-0.36 (active),0.194,-0.043,0.065,0.098,-0.06,-0.015,0.043,-0.559 (active),-0.097,0.064,0.215,0.218,0.284,0.068,0.119,-0.018,0.022,-0.067
STIM1 (UniProt Q13586),0.015,-0.07,0.087,-0.028,0.014,-0.008,-0.018,0.057,0.011,-0.233,-0.143,0,0.002,-0.01,-0.006,-0.025,0.028,0.01,0.012,0.016
SNRPB2 (UniProt P08579),-0.014,0.02,-0.024,0.008,-0.017,0.026,-0.008,-0.048,-0.01,0.027,-0.034,-0.081,0.04,0.048,0.075,0.135,-0.116,-0.025,0.084,0.045
SRP72 (UniProt O76094),0.021,-0.121,-0.017,0.167,-0.004,-0.08,0.068,0.154,0.051,-0.185,0.05,0.048,-0.117,-0.03,-0.186,0.108,-0.052,-0.052,-0.148,-0.036
TBC1D23 (UniProt Q9NUY8),-0.026,-0.019,0.022,0,0.002,-0.205,-0.042,0.028,-0.027,-0.48 (active),-0.141,0.041,-0.113,-0.032,-0.155,-0.056,0.025,0.006,0.003,-0.011
TECR (UniProt Q9NZ01),-0.002,-0.247,0.054,0.045,0.05,-0.344 (active),-0.031,0.044,-0.095,-0.501 (active),-0.133,0.057,-0.123,-0.035,-0.109,0.021,-0.006,-0.012,-0.135,0.016
TFRC (UniProt P02786),0.026,-0.283 (active),0.012,-0.018,0.047,-0.011,-0.01,-0.023,-0.012,-0.059,-0.277 (active),-0.038,-0.005,-0.043,0.009,-0.018,0.012,0.027,-0.004,0.052
SLC25A42 (UniProt Q86VD7),-0.054,0.028,0.015,-0.055,0.005,0.09,-0.021,-0.003,-0.004,0.054,-0.081,-0.069,0.009,-0.024,-0.025,0.048,-0.022,-0.049,0.017,0.051
SOAT1 (UniProt P35610),0.066,0.139,0.094,-0.018,0.069,0.079,-0.021,-0.026,0.448 (active),0.158,0.085,0.011,0.566 (active),-0.001,0.257,-0.021,0.031,-0.058,0.039,0.096
SPINDOC (UniProt Q9BUA3),0.09,0.104,-0.059,-0.074,-0.296,-0.001,0.14,0.053,0.097,-0.008,-0.149,-0.031,0.049,-0.458 (active),-0.105,-0.127,-0.085,-0.044,0.046,0.04
SLC4A2 (UniProt P04920),0.114,-0.053,0.013,0.126,-0.015,-0.075,-0.069,-0.058,0.07,-0.099,-0.101,-0.037,0.027,-0.165,-0.125,0.043,0.023,-0.045,-0.068,0.029
ST3GAL2 (UniProt Q16842),0.096,-0.288,-0.017,0.006,0.035,0.127,0.024,0.033,0,-0.096,0.092,-0.008,0.191,-0.042,0.179,0.081,-0.039,-0.022,0.076,-0.026
SNRNP40 (UniProt Q96DI7),0.033,0.116,0.14,0.023,-0.015,0.22,0.019,-0.059,0.071,0.077,0.018,-0.023,0.054,0.166,0.1,0.119,-0.051,-0.021,0.038,0.006
SPAST (UniProt Q9UBP0),0.002,-0.074,0.043,0.001,0.069,-0.025,-0.01,0.15,-0.078,-0.001,-0.015,-0.057,-0.05,-0.054,-0.246 (active),0.026,0.099,-0.022,-0.065,0.036
SRSF9 (UniProt Q13242),-0.11,0.058,-0.539,0.389,-0.142,0.4,–,-0.048,0.26,-0.255,0.166,-0.02,0.014,0.05,0.422,0.001,-0.377,-0.129,0.298,-0.189
